Screens deposited in PubChem BioAssay by several laboratories.
A selection: hits, their analogues and other compounds. The true share with any hit is near 4.9%.
Beta cell apopt: inhibitors of cytokine-induced beta cell apoptosis, primary screen, luminescence; INS-1E cytokine-induced death, ATP luminescence, 48 h; percent of positive-control rescue, neutral wells zero; 300,000 tested, 0.8% active; protection from apoptosis, % (no concentration beside the values);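 active means Every replicate reaches about 75%, or at least half do and their mean reaches it too, limit read from the data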;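 further: 0% = cytokine-treated negative control wells and 100% = positive control rescue; higher means more ATP so stronger rescue from cytokine killing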
PP5 primary: PP5 phosphatase inhibitors, primary screen, biochemical, fluorescence; purified PP5c, OMFP substrate fluorescence; Serine/threonine-protein phosphatase 5 (Homo sapiens), P53041; AID 1987, 2009; inhibition, % at 6.7 µM; 320,000 tested, 0.18% active;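 active means inhibition above the campaign's mean inhibition across all tested compounds plus 3 SD, cut at about 9.5% in these data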;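 further: 0% = DMSO only and 100% = 100 µM cantharidin control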
Calb FLC: C. albicans growth inhibition with fluconazole, primary screen, CaCi-2 strain, Alamar Blue fluorescence | AID 1979, 2009 | C. albicans CaCi-2 (fluconazole-resistant clinical isolate) + fluconazole, 48 h | growth inhibition, % (test concentration not listed) | 300,000 tested, 0.57% active;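 active means growth inhibition above about 58% in most replicates, limit read from the data, passing the limit was not always enough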;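 further: all wells also contain fluconazole at 8 µg/ml as a sub-toxic cotreatment; 0% = median of DMSO wells and 100% = median of geldanamycin control wells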
PP1 inh: PP1-alpha phosphatase inhibitors, primary screen, counter-screen for PP5 inhibitor project, biochemical, fluorescence, OMFP substrate, single point | Serine/threonine-protein phosphatase PP1-alpha catalytic subunit (Homo sapiens), P62136 | purified PP1alpha | AID 2235, 2010 | 320,000 tested, 0.9% active | inhibition, % at 6.7 µM;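 active means inhibition above the mean inhibition of all tested compounds plus 3 SD, computed separately for each screening campaign, cut at about 15% in these data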
Target sequence (P62136 whole entry, looked up): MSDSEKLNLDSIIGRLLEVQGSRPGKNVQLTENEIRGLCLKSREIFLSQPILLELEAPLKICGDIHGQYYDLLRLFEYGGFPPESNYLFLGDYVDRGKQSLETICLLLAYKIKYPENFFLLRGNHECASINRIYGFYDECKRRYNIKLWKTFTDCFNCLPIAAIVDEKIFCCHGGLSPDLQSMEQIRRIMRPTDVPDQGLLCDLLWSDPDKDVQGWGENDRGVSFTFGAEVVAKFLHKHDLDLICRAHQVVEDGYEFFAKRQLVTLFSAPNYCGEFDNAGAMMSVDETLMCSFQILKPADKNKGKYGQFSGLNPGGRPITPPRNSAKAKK
CSC inhib: cancer stem cell viability inhibitors, primary screen, luminescence; cancer stem cell-like cells viability; inhibition, % at 7.5 µM; 300,000 tested, 1.1% active; AID 2717, 2010; in the data active means inhibition above about 75%; tested in HMLE shEcad cells
Mdm2-MdmX inh: inhibitors of human Mdm2-MdmX association, primary screen, cell-based, luminescence, split luciferase, SaOS-2, uHTS; Protein Mdm4 (Homo sapiens) + E3 ubiquitin-protein ligase Mdm2 (Homo sapiens), …; SaOS-2 split-luciferase Mdm2/MdmX complementation; inhibition, % at 8 µM; 330,000 tested, 3% active; AID 485346, 2010;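 active means inhibition of at least 50% at 8 µM in the primary screen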
Mdm2 MdmX conf: Mdm2-MdmX complex disruptors, retested hits, confirmation, luminescence, single concentration; 10,000 tested, 55% active; AID 489028, 2010; inhibition, % at 8 µM; Mdm2-MdmX binding, luminescent assay; shares compounds with Mdm2-MdmX inh; in the data active means inhibition above about 40%
Full FLuc ctr: full-length luciferase signal inhibition, confirmation, counter-screen for Mdm2/MdmX interaction inhibitor project, cell-based, single concentration, SaOS-2. shares compounds with Mdm2-MdmX inh. SaOS-2 full-length luciferase counterscreen, luminescence. 6,200 tested, 77% active. AID 504607, 2011. inhibition, % at 8 µM;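 active means mean inhibition at 8 µM reaching about 37%, which flags the compound as non-specific, limit read from the data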;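 further: p53-null SaOS-2 cells with luciferase driven by a doxycycline-inducible promoter; compound on cells about two nights before reading with doxycycline added after day one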
* = called active by the depositor; . = no result given.

SMILES	Beta cell apopt	PP5 primary	Calb FLC	PP1 inh	CSC inhib	Mdm2-MdmX inh	Mdm2 MdmX conf	Full FLuc ctr
O=C(NCc1nc(-c2ccc(C(F)(F)F)cc2)no1)Nc1ccc(OC(F)(F)F)cc1	0.1	4.4	3.0	5.3	109.2*	89.1*	28.2	.
O=C(NC(=O)c1ccc(C(F)(F)F)cc1)Nc1ccc(-c2cnco2)cc1	8.1	1.4	-3.7	-4.7	1.6	55.5*	8.3	.
COc1ccc(/C(C)=N/NC(=O)c2nnn(-c3nonc3N)c2-c2ccccc2)cc1	-4.1	-0.9	10.1	-2.4	.	60.8*	9.3	.
COc1ccc2nc(/N=C(\N)NC(=O)C(C)(C)C)nc(C)c2c1	-1.3	1.5	-1.2	2.1	0.9	-1.8	.	.
CCn1cc(C(=O)NC2CCCc3c2cnn3-c2cccc(C)c2C)cn1 (stereo not drawn)	.	4.0	0.3	3.5	-2.1	84.0*	92.5*	36.8*
Cc1ccc(/C([O-])=C(/C(=S)NCc2ccc3c(c2)OCO3)[n+]2ccc(N(C)C)cc2)c(C)c1	3.6	-1.9	-10.6	0.2	-2.7	8.9	.	.
COC(=O)C1=C(C)NC(C)=C(C(=O)OCC(C)C)C1c1ccccc1[N+](=O)[O-] (stereo not drawn)	7.1	-2.4	.	12.6	54.9	71.7*	64.8*	22.6
CCN(CC)c1nc(C#N)cc(-c2ccc(OC)cc2)n1	21.6	0.1	-11.2	-1.1	-1.9	53.8*	65.0*	47.0*
COc1ccc(S(=O)(=O)N2CCCOC2CNC(=O)C(=O)NCCc2ccco2)cc1C (stereo not drawn)	-0.2	1.6	1.1	-1.8	17.5	53.1*	60.5*	60.9*
Cc1cc(C)c(C(=O)/C=C/c2ccc(C(C)C)cc2)c(=O)[nH]1	-31.1	-0.5	0.1	3.8	83.6*	85.7*	97.2*	56.0*
COc1cc(CCC(=O)OCC(=O)Nc2ccc(F)cc2F)cc(OC)c1OC	.	2.3	9.4	-0.3	-5.0	-18.7	.	.
Oc1ccc(/C=N/Nc2ccc(C(F)(F)F)cn2)c(O)c1	72.7	4.1	100.4*	4.3	102.4*	64.1*	36.2	55.6*
NCC(c1ccc(Cl)cc1Cl)c1c[nH]c2ccccc12 (stereo not drawn)	37.6	0.3	80.2*	-0.5	94.8*	64.5*	32.5	.
Cc1nn(CC(=O)c2cccc(Cl)c2)c(C)c1[N+](=O)[O-]	3.3	-2.4	-7.6	4.1	-1.5	-18.4	.	.
CCN(CC)S(=O)(=O)c1cc(OC)ccc1N=Nc1ccc(O)c2ncccc12	94.4*	.	85.7*	.	93.6*	74.1*	73.4*	35.8
CCn1nc(C)c(CN2CCC(C(=O)Nc3cccc(-c4cccc(F)c4)c3)CC2)c1C	-0.7	-1.5	-21.9	-8.2	23.6	52.5*	17.9	.
C/C(=N\Nc1cc(N2CCOCC2)ncn1)c1ccccc1	-3.7	4.8	6.8	-2.6	-12.3	-37.6	.	.
NS(=O)(=O)c1ccc(O)c(NC(=O)c2ccc([N+](=O)[O-])cc2)c1	3.0	1.1	5.9	-1.7	-2.3	4.5	.	.
CCn1c(=O)c2sccc2n(Cc2ccccc2)c1=O	3.0	0.1	39.9	0.9	-10.5	8.1	.	.
CC(C)CC(=O)NNC(=S)Nc1ccc(S(N)(=O)=O)cc1	-2.6	3.8	-1.3	5.1	1.7	35.6	.	.
CCOc1ccc2c(c1)C(=O)C(=O)N2CC1COc2ccccc2O1 (stereo not drawn)	2.9	4.4	-19.8	-3.0	19.0	68.8*	30.2	.
CC1(C(=O)O)CCC(C(=O)NNC(=O)c2ccccc2O)C1(C)C (stereo not drawn)	-16.0	-0.1	-19.3	1.2	1.2	1.8	.	.
